Source: PubChem BioAssay (National Center for Advancing Translational Sciences (NCATS))
Many of the other results were omitted from the sample, so hits are more common in it than they were.
Pf Dd2 inh – inhibitors of Plasmodium falciparum Dd2 growth. P. falciparum Dd2 growth, SYBR Green, 72 h. Potency, µM (highest dose often 28.9 µM), without a hit: top-dose activity, negative = inhibition, actives largely listed as inhibitors. hit rate 4.3% among 120,000. AID 1347417; active = well fitted inhibition curve with a large enough effect;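 note: plate controls were DMSO vehicle for no effect and reference drug for full effect; nearly all actives have a fitted effect of over 65% in size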
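Infected erythrocytes (Dd2, 0.3% parasitemia, 2.5% hematocrit final) are added to compound in RPMI-1640/Albumax II medium, grown 72 h at 37C in low oxygen, then lysed with saponin/Triton-X containing SYBR Green and read by fluorescence.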
Active calls of the source: *; i = inactive; [ ] = another dose, or the depositor's remark. Potency is the fitted concentration of half-maximal effect.

SMILES	Pf Dd2 inh
COc1ccccc1CN[C@H]1CC(C)(C)[C@@H]2C[C@@](C)(O)CC[C@]12CCC(=O)N1CCOCC1	i
O=C(c1ccccc1)N1CCC2(CC1)CCN(CCc1ccccc1)c1ccccc1O2	-24%
Cc1ccc(CNC(=O)c2c(Nc3ccccc3C)sc(C(=O)c3ccc(F)cc3)c2N)cc1	-17%
COc1ccc(CN2C(=O)CO[C@H]3CN(c4nccc(C)n4)C[C@H]32)cc1	-21%[44.1 µM]
COc1ccc(-c2cc(CNc3ncncn3)no2)cc1	-3%
COCCn1ncc(N2CCC(NC(=O)c3ccc(C)cc3C)CC2)cc1=O	i
O=C1NCc2ccccc2CC12CCCN2Cc1cc(O)cc(O)c1 (stereo not given)	4%
O=C(c1cc(-c2cccs2)[nH]n1)N1CCc2nc3cc[nH]n3c(=O)c2C1	i[5.79 µM]
COc1ccc(NC(=O)Cn2c(=O)n(Cc3ccc(C(=O)NCc4ccccc4Cl)cc3)c(=O)c3ccccc32)cc1OC	-7%
Cc1ccc(/C=C/c2onc(C)c2S(=O)(=O)N2CCC(C(=O)Nc3cc(C)ccc3C)CC2)cc1	11%
CCOC(=O)C1=C(CN2CCN(C)CC2)NC(=O)NC1c1ccc(F)cc1 (stereo not given)	49%
CS(=O)(=O)c1ncc(Cl)c(C(=O)N(Cc2ccc(Cl)cc2)Cc2ccco2)n1	i[5.79 µM]
COCCN1CCCCCC(O)c2cc(C(=O)N3CCOCC3)ccc21 (stereo not given)	14%
O=C(c1ccc(Cl)cc1)N1CC2(CCN(CC3CC3)C2)Cc2ccccc21 (stereo not given)	6.3µM*
O=C(c1cc(-c2cccc(C(F)(F)F)c2)c2nncn2n1)N1CCOCC1	15%
COc1cc(CN2CCN(Cc3cnc(C)s3)CC2CCO)cc(OC)c1 (stereo not given)	-8%
Cc1ccc(CCNC(=O)c2ccc3c(c2)N(C)C2CCCCN2C3=O)cc1 (stereo not given)	-7%
Cc1ccccc1CC(=O)N1CCC2(CC1)NC(=O)N(c1ccc(F)cc1)N2	-21%
NC1(C(=O)N2CCOC(CC(c3ccccc3)c3ccccc3)C2)CC1 (stereo not given)	10µM*
COc1ccc(NC(=O)NC2CCN(C(=O)N3CC4CC(C3)[C@H]3CCCC(=O)N3C4)CC2)cc1 (stereo not given in full)	13%
COC1CCC12CCN(C(=O)c1nccn1C)CC2 (stereo not given)	3%
COC(=O)C1=C(C)NC(=O)NC1c1ccccc1OC (stereo not given)	2%
Cc1noc(C)c1CN1CCc2nc(C(=O)Nc3cccc(C(F)(F)F)c3)oc2CC1	13µM*
Cc1oc2c(c1C(=O)N(C)C)CN(C(=O)CCc1ccccc1)CC2	6.3µM*
O=C1CS(=O)(=O)C2(C(=O)N(Cc3ccccc3Cl)c3ccccc32)N1c1ccc(F)cc1 (stereo not given)	5.6µM*
SMILES	Pf Dd2 inh
CCCCNC(=O)C1CCCN(C2CCN(Cc3ccncc3)CC2)C1 (stereo not given)	-28%
CC(=O)N1CCCN(Cc2nc(-c3cccc(C(F)(F)F)c3)oc2C)CC1	-18%
CC(C)(C)OC(=O)N1CCC(c2c(C(=O)Nc3ccc4c(c3)OCCO4)cnn2-c2ccc(F)cc2F)CC1	4µM*
COc1cccc(CN2C[C@@H]3C(=O)N(CCN4CCc5ccccc5C4)C(=O)[C@@H]3C2)c1OC	7.1µM*
O=C(COc1ccc(F)cc1)N1CCC(n2cc(-c3nc(C4CC4)no3)nn2)C1 (stereo not given)	5.6µM*
CCNC(=O)NCCc1ncc(C)n1Cc1ccc(F)cc1	-1%
CC(=O)N1CCC2(CC1)CC(N(Cc1ccc(F)cc1)C1CC1)CCO2 (stereo not given)	9%
COc1ccc(Cl)cc1C(=O)N1C[C@@H](F)C[C@H]1C(=O)N1CCCCC1	-2%
O=C1NC(=NC2CCCC2)C2(CCN(CC3CC3)CC2)N1c1cc(F)cc(F)c1	-8%
O=C1CCN(S(=O)(=O)c2ccccc2)CCCN(C(=O)Cc2ccccc2)CCN1	i
CN1C[C@H](NC(=O)Nc2ccccc2)CCC[C@@H](C(=O)NCc2cc(F)cc(F)c2)CC1=O	i
CN1Cc2ccc(NCc3ccccc3)nc2C(C)(C(=O)NC2CCC2)C1 (stereo not given)	4µM*
C[C@@H]1C(=O)O[C@H]2[C@H]1CC[C@@]1(C)Cc3sc(NC(=O)Nc4ccc(Oc5ccccc5)cc4)nc3[C@@H](C)[C@H]21	11µM*
CN1C(=O)C(c2ccccc2)CC12CCN(C(=O)C1CCCC1)CC2 (stereo not given)	-2%
CN(C)C[C@@H]1CN(c2ncccn2)C[C@H]1NC(=O)c1cccc(F)c1	-11%
COc1cc(C2CC(=O)Nc3c2c(C)nn3-c2nc(C)cc(C)n2)cc(OC)c1O (stereo not given)	-26%
Cc1n[nH]c(C)c1S(=O)(=O)N(CC(=O)Nc1ccc(C(F)(F)F)cc1)c1ccc(C(C)C)cc1	0%
O=C(CCC1CCCC1)NC1CCc2nn(CC3CC3)c(=O)n2CC1 (stereo not given)	i
CCCCNC(=O)Cc1csc2nc(C)c(-c3cc(C)n(-c4ccc(C)cc4)n3)c(=O)n12	-8%
COCCOc1ccc2c(n1)CCN(C(=O)Cc1cccc(OC)c1)C2	-24%
O=C(NCCc1ccc(Cl)cc1)c1nc(-c2ccc(F)cc2)c2ccccn12	11%
CC(=O)N1Cc2ccccc2OC2(CCN(C(=O)c3ccnc(N)c3)CC2)C1	12%
CCc1nc(-c2c3n(c(=O)n(Cc4ccc(C(=O)OC)o4)c2=O)CCCC3)no1	-12%
COc1cc(Nc2nc(SCc3cccc(Cl)c3)nc3ccccc23)cc(OC)c1	10µM*
Cc1cncc(C(=O)N2CCOc3c(O)cc(-c4nc5ccccc5s4)cc3C2)c1	7.9µM*
SMILES	Pf Dd2 inh
CCC(=O)N1C(C(=O)NC(C)C)COC12CCC(C)CC2 (stereo not given)	-15%
COc1ccc(-c2noc(N3CCN(c4ccc(C)cc4)C(C)C3)n2)cc1OC (stereo not given)	1.6µM*
CC(C)CC(=O)N1CCc2nnc([C@@H]3C[C@@H](O)CN3C)n2CC1	5%
CCCC(=O)Nc1ccc(NC(=O)C2CC(=O)N(CC(C)C)C2)cc1OC (stereo not given)	-9%
COc1cccc(Nc2sc(C(=O)c3ccc(F)cc3)c(N)c2C(=O)NCc2ccc(C)cc2)c1	10µM*
COc1ccc(C(C)NC(=O)CN2C(=O)NC3(CCS(=O)(=O)CC3)C2=O)cc1 (stereo not given)	-15%
O=C(Nc1ccc(-c2nnc3n2CCCC3)cc1)c1cc(C2CC2)[nH]n1	i
COCc1ccc2c(c1)c(OC(C)(C)C(=O)NCCCn1ccnc1)nn2Cc1ccccc1	-13%
CCCn1c2ccccc2c2cnn(CC(=O)N3CCC(C)CC3)c(=O)c21	i
COc1ccc(F)cc1-c1ccc(C(=O)O)cc1	i
